# From PubChem BioAssay
# Hits are enriched below; roughly 0.54% of the tested compounds scored in any of these assays.
# EPAC1 agonist: qHTS for Agonist of cAMP-regulated guanine nucleotide exchange factor 3 (EPAC1): primary screen. Rap guanine nucleotide exchange factor 3 (Homo sapiens), O95398. hit rate 0.073% among 360,000. EPAC1 agonist qHTS, biochemical assay; response scale: 100% = response to 6.5 mM cAMP. Potency, µM (top dose mostly 154 µM), hits mostly activators; note: nearly all actives have a fitted effect of over 60% in size
#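 Fluorescent GDP-exchange assay: 100 nM EPAC1 with 250 nM Rap1B preloaded with BODIPY-GDP and 50 uM GDP; compounds tested as concentration series, 5 min at room temperature, then read every 5 min for 30 min (ex 480/em 540 nm); normalized to 6.5 mM cAMP.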
# EPAC1 antag: qHTS for Antagonist of cAMP-regulated guanine nucleotide exchange factor 3 (EPAC1): primary screen. hit rate 0.14% among 360,000. EPAC1 GEF assay, Rap1b-BODIPY-GDP exchange fluorescence. Rap guanine nucleotide exchange factor 3 (Homo sapiens), O95398. Potency, µM (highest dose often 115 µM), most hits filed as inhibitors. AID 720709, 2013; note: nearly all actives have a fitted effect of over 50% in size
# EPAC2 agonist: qHTS for Agonist of cAMP-regulated guanine nucleotide exchange factor 4 (EPAC2): primary screen. Potency, µM (doses to about 154 µM), hits mostly activators. EPAC2 activation, biochemical qHTS; response scale: 100% = 6.5 mM cAMP response. hit rate 0.079% among 360,000; note: nearly all actives have a fitted effect of over 50% in size
#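 qHTS, titration series. 100 nM EPAC2 / 250 nM Rap1B-BODIPY-GDP / 50 uM GDP; RT; ex 480/em 540 nm, 5-min reads to 30 min. Norm. to 6.5 mM cAMP = activation.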
# ERG-DNA inh: qHTS for Small Molecule Inhibitors of the ERG Ets/DNA interaction | fluorescence polarization, His-ERG Ets domain / labelled DNA | hit rate 0.028% among 370,000 | Potency, µM (titrated, usually from 76.9 µM), hits mostly inhibitors | Transcriptional regulator ERG (Homo sapiens), P11308 | AID 624246, 2012; active = well fitted inhibition curve with a large enough effect in the polarisation, with a control signal flat; inconclusive = small, poorly fitted or top-dose-only effect, or effect the other way, or a change in a side signal; inactive = no such curve, though single readings can be large or run the other way; the % refers to the polarisation;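 note: polarization taken with two DNA probes labelled with fluorescein and Texas red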
#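 His-tagged ERG Ets domain (1 uM in the protein solution; 300mM KCl, 50mM Tris-HCl, 1mM EDTA, 1mM DTT, pH 7.5) received compound, then a probe mix of 5 nM fluorescein-DNA and 100nM Texas-615-DNA. Fluorescence polarization was read for both dyes.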
# TDP1 block: qHTS Assay for Inhibitors of Tyrosyl-DNA Phosphodiesterase (TDP1); Tyrosyl-DNA phosphodiesterase 1 (Homo sapiens), Q9NUW8; recombinant TDP1, AlphaScreen DNA substrate cleavage; Potency, µM (doses to about 130 µM), usual class: inhibitors; hit rate 0.28% among 350,000; AID 485290, 2010; note: nearly all actives have a fitted effect of over 40% in size
# Target sequence (Q9NUW8 whole entry, looked up): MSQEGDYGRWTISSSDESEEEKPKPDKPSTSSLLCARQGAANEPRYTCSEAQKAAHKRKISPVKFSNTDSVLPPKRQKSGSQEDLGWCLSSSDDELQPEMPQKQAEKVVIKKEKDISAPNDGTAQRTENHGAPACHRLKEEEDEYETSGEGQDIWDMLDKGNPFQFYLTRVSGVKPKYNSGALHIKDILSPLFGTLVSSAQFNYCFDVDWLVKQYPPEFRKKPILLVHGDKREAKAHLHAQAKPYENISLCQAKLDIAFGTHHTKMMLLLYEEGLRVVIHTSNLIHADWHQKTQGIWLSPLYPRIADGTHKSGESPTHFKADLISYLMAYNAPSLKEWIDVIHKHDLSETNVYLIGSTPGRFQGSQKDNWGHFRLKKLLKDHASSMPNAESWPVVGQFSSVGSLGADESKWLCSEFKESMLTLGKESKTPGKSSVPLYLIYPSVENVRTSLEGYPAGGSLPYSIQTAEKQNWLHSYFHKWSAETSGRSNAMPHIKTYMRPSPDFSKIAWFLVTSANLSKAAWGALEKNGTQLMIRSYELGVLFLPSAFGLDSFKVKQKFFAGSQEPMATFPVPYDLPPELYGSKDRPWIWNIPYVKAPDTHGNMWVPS
#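 Steps: enzyme plus compound, 15 min RT; add biotin/phosphotyrosine-FITC oligonucleotide (15 nM final), react 5 min; add donor/acceptor beads (10 ug/ml final), 10 min; read AlphaScreen. Tdp1 at 1 nM final.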
# EPAC2 antagonist: qHTS for Antagonist of cAMP-regulated guanine nucleotide exchange factor 2 (EPAC2): primary screen; Rap guanine nucleotide exchange factor 4 (Homo sapiens), Q8WZA2; EPAC2 GEF exchange of Rap1B-BODIPY-GDP, fluorescence; Potency, µM (doses to about 114 µM), actives largely listed as inhibitors; hit rate 0.18% among 360,000; AID 720708, 2013; note: nearly all actives have a fitted effect of over 45% in size
# A number is an active result; 0 = inactive; ? = inconclusive; - = not tested or not shown. Unless noted, calls come from the whole dose curve; as a rule, active = well fitted curve in the direction sought with a large enough effect; inconclusive = small, poorly fitted or top-dose-only effect, or another doubt; inactive = no such curve, though single readings can be large; an effect the other way counts as inactive or inconclusive.
SMILES,EPAC1 agonist,EPAC1 antag,EPAC2 agonist,ERG-DNA inh,TDP1 block,EPAC2 antagonist
CC12CCC3c4ccc(O)cc4CCC3C1CCC2=O (configuration not stated),0,0,0,0,0,0
CCC(=O)Nc1ccc(OCc2cc(C3Nc4ccccc4C(=O)N3Cc3ccccc3)ccc2OC)cc1 (configuration not stated),-,-,-,-,0,-
COc1cc(Br)cc(C(=O)N2CCc3ccccc32)c1OC,0,0,0,-,-,35.5µM
O=c1c(O)cccc2cc(O)c(O)c(O)c12,0,13µM,0,0,-,0
O=C(O)c1[nH]c2ccccc2c1C(c1cc(Br)ccc1O)c1c(C(=O)O)[nH]c2ccccc12,0,45µM,0,0,-,0
Cc1ccc(C2CC(c3cccs3)=NN2C(=O)c2ccco2)o1 (configuration not stated),0,0,0,0,0,28.2µM
Cc1ccc(C(=O)NCCOc2cccc(C)c2)cc1,0,0,0,0,0,0
O=C(CN1CCOCC1)N/N=C/c1ccc(-c2ccc(C(=O)O)cc2)o1,0,0,0,0,32µM,0
Cc1nccc2oc(=O)c(NC(=O)c3ccc(Cl)cc3)cc12,0,0,0,?,0,0
O=C(O[C@@H]1OC2COC(=O)c3cc(O)c(O)c(O)c3-c3c(cc(O)c(O)c3O)C(=O)O[C@@H]([C@H]1O)[C@@H]2O)c1cc(O)c(O)c(O)c1,0,89µM,0,0,0,0
CN1CCN(C2=CC3=CC(=C(C#N)C#N)CCC3CC2)CC1 (configuration not stated),28µM,0,100µM,0,0,0
Cc1cc(C(=O)O)ccc1-c1ccc(/C=C2\NC(=O)N(Cc3ccccc3Cl)C2=O)o1,0,0,0,0,0,0
O=S(=O)(Nc1c(S(=O)(=O)c2ccccc2)c2nc3ccccc3nc2n1C1CCCCC1)c1ccccc1,0,39.8µM,0,-,0,?
C/C(=N\NC(=O)c1ccncc1)c1cc2ccccc2oc1=O,0,0,0,0,0,0
COc1ccccc1/C=C/C=c1\sc2nc(=O)c(Cc3ccccc3)nn2c1=O,0,35µM,?,0,-,0
O=C1CC(c2ccccc2)c2ccccc21 (configuration not stated),0,0,0,0,0,0
Nc1cc(S(=O)(=O)N2CCN(S(=O)(=O)c3ccc4c(c3)OCCO4)CC2)ccn1,-,-,-,-,0,-
COc1cc([N+](=O)[O-])ccc1-c1ccc(/C=C2\C(=O)ON=C2c2ccccc2)o1,0,0,0,0,-,50µM
N#CC(C#N)=C1C=C2C=C(N3CCCCCC3)CCC2CC1 (configuration not stated),0,0,0,?,0,0
CCN1CCN(Cc2c(O)ccc3c2O/C(=C\C=C\c2ccccc2)C3=O)CC1,100µM,0,?,0,0,0
Clc1ncc(C#Cc2ccccc2)c2ncncc12,-,-,-,-,0,-
Cc1ccc(S(=O)(=O)N(C)CCN(C)c2nc(-c3cccs3)nc3ccccc23)cc1,-,-,-,-,0,-
Nc1ccc(NC(=O)c2ccc(C(=O)Nc3ccc(N)cc3)cc2)cc1,0,0,0,0,79.4µM,0
O=C(Nc1ccncc1)C1C(=O)c2ccccc2N(Cc2ccccc2)C1=O (configuration not stated),-,-,-,-,0,-
Cc1ccc(-c2nc3c(c(=O)[nH]c(=O)n3Cc3ccccc3)n2C)o1,0,?,0,0,40µM,0
SMILES,EPAC1 agonist,EPAC1 antag,EPAC2 agonist,ERG-DNA inh,TDP1 block,EPAC2 antagonist
COc1cc(F)c(S(=O)(=O)N2CCN(S(=O)(=O)c3ccco3)CC2)c(F)c1,-,-,-,-,0,-
COC(=O)c1ccn(CC(=O)NC2CCCCC2)n1,0,0,0,0,28µM,0
O=C1c2ccccc2C(=O)N1c1ccccc1O,-,-,-,-,0,-
Clc1ccc(Nc2nc(NCc3ccco3)nc3nccnc23)cc1,-,-,-,-,0,-
CC1=NN(c2ccccc2)C(=O)C1=Cc1ccccc1,0,50µM,0,-,-,0
Cc1ccc(-c2nc3c(c(=O)[nH]c(=O)n3Cc3ccccc3)n2Cc2ccccc2)o1,0,0,0,0,0,0
COc1cccc2c1C(=O)c1ccc3ccccc3c1C2=O,0,0,0,0,0,0
O=C(COC(=O)c1cccc(S(=O)(=O)N2CCN(c3ccccc3)CC2)c1)NCc1ccco1,0,0,0,0,79µM,0
COc1ccc(N=Nc2nc3cc(Br)c(Br)cc3n2C)c(OC)c1,112µM,0,0,0,0,0
O=C(CNC(=O)/C=C/c1ccco1)N=Nc1c(O)[nH]c2ccccc12,0,0,0,0,40µM,0
O=C(O)Cc1nnc(-c2cc3ccccc3[nH]2)s1,-,-,-,-,0,-
O=C(O)CCc1ccc(S(=O)(=O)Nc2cc(C(F)(F)F)ccc2N2CCCC2)cc1,0,0,0,0,18µM,0
CCn1cnc2c(Nc3cc(F)cc(F)c3)nc(C(=O)COc3c(F)c(F)cc(F)c3F)nc21,-,-,-,-,0,-
CC(=O)Nc1ccc(N2C(=O)c3cccc4c(O)ccc(c34)C2=O)cc1,89.1µM,?,112µM,0,-,0
Cc1nc2ccc3nc(NC(=O)c4ccc5c(c4)OCCO5)sc3c2s1,0,0,0,0,89µM,0
O=C(N/N=C/c1ccc(-c2ccccc2Cl)o1)c1ccccc1,0,0,0,0,0,0
Cc1cc2oc3ccc(NCCCN4CCOCC4)cc3c(=O)c2cc1C,0,0,0,0,-,0
CCn1c(=O)c(C(=O)Nc2ccccc2C)c(O)c2ccccc21,0,0,0,0,0,0
O=C(O)c1ccc(S(=O)(=O)/N=C2\C=C(Nc3ccccc3F)C(=O)c3ccccc32)cc1,0,22µM,0,0,0,?
